This passage reports Potency, max activation and outcome results from PubChem BioAssay (Tox21).

Where “and” joins values, the source holds several entries; their conditions need not be identical. Equal entries are not always repeated. Inconclusive results are not listed. A structure can be active in one record and inactive in another. Calls of active or inactive are those of the source. Unless noted, calls come from the whole dose curve; as a rule, active = well fitted curve in the direction sought with a large enough effect in the repeat runs; inconclusive = weak or mixed curves; inactive = no such curve, though single readings can be large; an effect the other way counts as inactive or inconclusive.

Assay [1] can be described thus: Human pregnane X receptor (PXR) small molecule agonists, qHTS cell viability counter screen (AID 1346977). Note: nearly all actives have a fitted effect of over 50% in size. Note: potency is the fitted concentration of half-maximal effect. Summed up:
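HepG2 cells stably carrying the PXR-Luc reporter are cultured with 5% charcoal-stripped FBS and treated with compounds for 24hr. CellTiter-Fluor is added at 23hr and fluorescence is read after 1hr.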

Assay [2] in a line: Caspase-3/7 induction in HepG2 cells by small molecules, qHTS assay (AID 1346978). Note: nearly all actives have a fitted effect of over 15% in size. Note: potency is the fitted concentration of half-maximal effect. In outline:
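Caspase-3/7 induction was measured by Caspase-Glo 3/7 luminescence (30 min, room temperature) after a 17 hr compound exposure of wild-type HepG2 cells seeded at 2,000 per well and pre-incubated 5 hr.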
On the technique in general: qHTS replaces the single test concentration by a dilution series.

A short description of assay [3]: Caspase-3/7 induction in CHO-K1 cells by small molecules, qHTS assay (AID 1346980). Note: % is set by controls: 0 for no effect and ±100 for the full control effect; nearly all actives have a fitted effect of over 15% in size. Summed up: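 Luminescent Caspase-Glo 3/7 read (30min, room temperature) quantified apoptosis induction. Cells were wild-type CHO-K1, treated with compound for 17hr at 37 C and 5% CO2.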
A short description of assay [4]: Caspase-3/7 induction in HepG2 cells by small molecules, qHTS cell viability counter screen (AID 1346981). Note: nearly all actives have a fitted effect of over 30% in size. Note: potency is the fitted concentration of half-maximal effect. Summed up:
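Fluorescence read-out of live-cell protease activity (CellTiter-Fluor) after 1 hr with reagent. This was measured in the same wells as the caspase-3/7 luminescence, on HepG2 cells exposed to DMSO-dissolved compounds for 16 hr at 37 C.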

Assay [5] addresses Nuclear receptor subfamily 1 group I member 2 (Homo sapiens) (UniProt O75469). Description: Human pregnane X receptor (PXR) small molecule agonists, qHTS assay (AID 1346982). For activation: % is set by controls: 0 for no effect and ±100 for the full control effect. Note: nearly all actives have a fitted effect of over 35% in size. Note: potency is the fitted concentration of half-maximal effect. Summed up:
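HepG2 PXR-Luc reporter line, 5% charcoal-stripped FBS; 5 hr pre-incubation, compound (DMSO) 24 hr at 37 C/5% CO2; ONE-Glo 30 min RT; luminescence read-out.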

The target of assay [6] is Nuclear receptor subfamily 1 group I member 2 (Rattus norvegicus) (UniProt Q9R1A7). Briefly: Rat pregnane X receptor (rPXR) activation by small molecules, qHTS assay (AID 1346983). Note: % is set by controls: 0 for no effect and ±100 for the full control effect; nearly all actives have a fitted effect of over 20% in size. The conditions noted are these: rPXR luciferase reporter cells, One-Glo luminescence, 24 h; stronger effect = higher value. Summed up:
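Luminescent readout (One-Glo luciferase, 30 min room temperature) followed 24 hr compound treatment at 37 C of rPXR cells plated 2,000 per well and preincubated 5hr; qHTS format with compounds delivered in DMSO.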

Assay [7] has as its target Nuclear receptor subfamily 1 group I member 2 (Homo sapiens) (UniProt O75469). Briefly: CYP3A4 induction through human pregnane X receptor (PXR) by small molecules, qHTS assay (AID 1346984). Note: % is set by controls: 0 for no effect and ±100 for the full control effect; nearly all actives have a fitted effect of over 40% in size. In outline:
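HepG2-derived DPX-2 line carrying PXR plus a CYP3A4-promoter luciferase reporter; cells plated 5 hr, compound-exposed 24 hr at 37C. CYP3A4 activity probed with 3uM (final) Luciferin-IPA for 3hr, then luciferase read after One-Glo.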

Assay [8] has the same target. Description: Human pregnane X receptor (PXR) activation by small molecules, qHTS assay (AID 1346985). Note: % is set by controls: 0 for no effect and ±100 for the full control effect; nearly all actives have a fitted effect of over 40% in size. Summed up: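 DPX-2 cells (HepG2 co-transfected with a PXR response element and a CYP3A4-promoter luciferase construct) were seeded at 2,000 per well, rested 5 hr at 37C, then exposed to DMSO-dissolved compounds for 24 hr. Activation was read as luciferase luminescence.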

Assay [9] has as its target Acetylcholinesterase (Homo sapiens) (UniProt P22303). Description: Acetylcholinesterase (AChE) small molecule antagonists: colormetric cell-based qHTS assay (AID 1347395; calls by dose curve; note: nearly all actives have a fitted effect of over 30% in size; note: potency is the fitted concentration of half-maximal effect). Summed up:
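Quantitative HTS in attached SH-SY5Y cells: 30 min compound exposure, then 90 min with acetylthiocholine and DTNB at 37 C; colour from thiocholine reports AChE activity.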

Assay [10] shares this target. Description: Acetylcholinesterase (AChE) small molecule antagonists: enzyme-based qHTS assay (AID 1347397; calls by dose curve; note: % is set by controls: 0 for no effect and ±100 for the full control effect; nearly all actives have a fitted effect of over 55% in size). The conditions noted are these: Potency: AChE enzyme activity inhibition. In outline: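 Colorimetric DTNB readout of acetylthiocholine hydrolysis, 10 min at room temperature, after 30 min room-temperature exposure of 50 mU/mL recombinant human enzyme to compound; DMSO vehicle control.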

The target is the same in assay [11]. Description: Acetylcholinesterase (AChE) small molecule antagonists: fluorescence cell-based qHTS assay (AID 1347398; calls by dose curve; note: % is set by controls: 0 for no effect and ±100 for the full control effect; nearly all actives have a fitted effect of over 50% in size). To be noted: Potency: AChE activity. Summed up:
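Cellular AChE activity read as thiocholine from acetylthiocholine hydrolysis, detected by Thiolite Green fluorescence at 490/520 nm after 40 min at room temperature. Compounds were pre-incubated 30 min at 37 C on adherent SH-SY5Y cells.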

For assay [12] the target is unchanged. Description: Acetylcholinesterase (AChE) small molecule antagonists: enzyme-based qHTS assay with human liver microsomes (AID 1347399; calls by dose curve; note: % is set by controls: 0 for no effect and ±100 for the full control effect; nearly all actives have a fitted effect of over 60% in size). The conditions noted are these: Potency: qHTS inhibition. Summed up:
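Recombinant human AChE (50 mU/mL in the enzyme mix) and human liver microsomes (0.25 mg/mL final) were preincubated with compound and NADPH (0.25 mg/mL final) for 30 min at 37 C. Acetylthiocholine/DTNB was then added; thiocholine was read colorimetrically after 10 min at room temperature.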

The target in assay [13] is Cytochrome P450 2D6 (Homo sapiens) (UniProt P10635). Briefly: Cytochrome P450 Family 2 Subfamily D Member 6 (CYP2D6) small molecule antagonists: luciferase reporter qHTS assay (AID 1671196). Note: nearly all actives have a fitted effect of over 50% in size. Note: potency is the fitted concentration of half-maximal effect. In outline: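 Luminogenic proluciferin substrate, CYP2D6 enzyme; 10 min RT preincubation with compound, NADPH regeneration system added, 1 h RT. Stop/detection reagent, 20 min RT, luminescence read (RLU). Signal proportional to CYP activity.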
Cytochrome P450 2D6 (Homo sapiens), sequence (P10635 whole entry, looked up): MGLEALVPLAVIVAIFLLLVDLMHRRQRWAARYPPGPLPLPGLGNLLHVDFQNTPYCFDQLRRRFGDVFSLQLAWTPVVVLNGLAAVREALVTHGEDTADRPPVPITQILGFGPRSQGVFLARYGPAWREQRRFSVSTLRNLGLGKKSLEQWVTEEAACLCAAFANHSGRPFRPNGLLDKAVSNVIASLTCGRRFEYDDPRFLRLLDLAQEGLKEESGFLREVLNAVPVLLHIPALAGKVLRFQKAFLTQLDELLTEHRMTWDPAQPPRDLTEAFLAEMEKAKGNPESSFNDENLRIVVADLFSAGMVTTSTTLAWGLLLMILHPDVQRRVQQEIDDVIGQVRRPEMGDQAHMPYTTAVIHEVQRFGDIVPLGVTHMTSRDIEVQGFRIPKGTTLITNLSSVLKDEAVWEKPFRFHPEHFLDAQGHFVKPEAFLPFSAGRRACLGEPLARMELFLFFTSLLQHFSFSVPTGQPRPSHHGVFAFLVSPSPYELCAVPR

Assay [14] has as its target Cytochrome P450 2C19 (Homo sapiens) (UniProt P33261). Description: Cytochrome P450 Family 2 Subfamily C Member 19 (CYP2C19) small molecule antagonists: luciferase reporter qHTS assay (AID 1671197). Note: nearly all actives have a fitted effect of over 65% in size. Note: potency is the fitted concentration of half-maximal effect. Summed up: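 P450-Glo CYP2C19 system: enzyme-substrate mix with compound 10 min at room temperature, then NADPH regeneration solution, 1 h at 37C. Proluciferin-to-luciferin conversion detected by luminescence after 20 min with detection reagent; ketoconazole as positive control.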
On the technique in general: Reporter assays use an easily measured gene product as a stand-in for the process of interest.

Assay [15] has as its target Cytochrome P450 2C9 (Homo sapiens) (UniProt P11712). Briefly: Cytochrome P450 Family 2 Subfamily C Member 9 (CYP2C9) small molecule antagonists: luciferase reporter qHTS assay (AID 1671198). Note: nearly all actives have a fitted effect of over 50% in size. Note: potency is the fitted concentration of half-maximal effect. In outline: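 Enzyme-substrate mix preincubated with compound 10 min at room temperature; reaction started with NADPH regeneration solution, 1 h 37C. Luminescent luciferin product read after 20 min detection reagent.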

Assay [16] has as its target Cytochrome P450 1A2 (Homo sapiens) (UniProt P05177). Briefly: Cytochrome P450 Family 1 Subfamily A Member 2 (CYP1A2) small molecule antagonists: luciferase reporter qHTS assay (AID 1671199). Note: nearly all actives have a fitted effect of over 50% in size. Note: potency is the fitted concentration of half-maximal effect. In outline: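 Luminescence readout (relative luminescence units) after luciferin detection reagent, 20 min RT. Preceded by 1 h room-temperature CYP1A2 reaction with NADPH regeneration solution following 10 min compound preincubation with enzyme and proluciferin substrate. Furafylline positive control.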

Assay [17] concerns the target Voltage-gated inwardly rectifying potassium channel KCNH2 (Homo sapiens) (UniProt Q12809). Description: Human Ether-a-go-go-Related Gene (hERG) channel small molecule antagonists: fluorescence cell-based qHTS assay (AID 1671200). Summed up: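 First, 1000 cells per well are seeded and cultured overnight at 37 C. Next, FluxOR II dye is loaded for 1 h at room temperature, protected from light. After 10 more minutes, stimulus is added and fluorescence is read.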
In general terms: hERG is a cardiac potassium channel; its block is linked to QT prolongation.

Assay [18] has as its target Cytochrome P450 3A4 (Homo sapiens) (UniProt P08684). Briefly: Cytochrome P450 Family 3 Subfamily A Member 4 (CYP3A4) small molecule antagonists: luciferase reporter qHTS assay (AID 1671201). Note: nearly all actives have a fitted effect of over 50% in size. Note: potency is the fitted concentration of half-maximal effect. In outline: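 Enzyme and proluciferin substrate are mixed with test chemicals for 10 min, then NADPH regeneration system drives turnover for 1 h at room temperature. A detection reagent halts the reaction; luminescence after 20 min gives relative activity.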

The nature of assay [19]: Caspase-3/7 induction in CHO-K1 cells by small molecules, qHTS cell viability counter screen (AID 1346979). Note: potency is the fitted concentration of half-maximal effect; nearly all actives have a fitted effect of over 35% in size. In outline:
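Seeding: 1,500 CHO-K1 cells/well. Rest: 5hr, 37C. Treatment: compounds in DMSO, 16hr. Read: CellTiter-Fluor, 1hr, fluorescence.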

Cytochrome P450 2C19 (Homo sapiens), sequence (P33261 whole entry, looked up): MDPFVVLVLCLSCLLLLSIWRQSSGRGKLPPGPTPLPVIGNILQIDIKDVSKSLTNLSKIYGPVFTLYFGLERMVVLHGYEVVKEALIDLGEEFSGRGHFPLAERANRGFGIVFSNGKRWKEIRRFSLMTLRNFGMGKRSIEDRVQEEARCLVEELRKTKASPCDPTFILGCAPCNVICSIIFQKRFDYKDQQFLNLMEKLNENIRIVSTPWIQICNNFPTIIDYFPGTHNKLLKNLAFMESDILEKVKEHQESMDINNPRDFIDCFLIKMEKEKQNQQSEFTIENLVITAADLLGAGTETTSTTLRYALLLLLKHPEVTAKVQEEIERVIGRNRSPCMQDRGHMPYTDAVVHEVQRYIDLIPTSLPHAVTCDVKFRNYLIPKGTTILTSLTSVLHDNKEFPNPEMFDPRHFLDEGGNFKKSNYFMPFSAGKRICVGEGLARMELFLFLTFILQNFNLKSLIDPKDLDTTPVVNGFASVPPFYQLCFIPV
Cytochrome P450 3A4 (Homo sapiens), sequence (P08684 whole entry, looked up): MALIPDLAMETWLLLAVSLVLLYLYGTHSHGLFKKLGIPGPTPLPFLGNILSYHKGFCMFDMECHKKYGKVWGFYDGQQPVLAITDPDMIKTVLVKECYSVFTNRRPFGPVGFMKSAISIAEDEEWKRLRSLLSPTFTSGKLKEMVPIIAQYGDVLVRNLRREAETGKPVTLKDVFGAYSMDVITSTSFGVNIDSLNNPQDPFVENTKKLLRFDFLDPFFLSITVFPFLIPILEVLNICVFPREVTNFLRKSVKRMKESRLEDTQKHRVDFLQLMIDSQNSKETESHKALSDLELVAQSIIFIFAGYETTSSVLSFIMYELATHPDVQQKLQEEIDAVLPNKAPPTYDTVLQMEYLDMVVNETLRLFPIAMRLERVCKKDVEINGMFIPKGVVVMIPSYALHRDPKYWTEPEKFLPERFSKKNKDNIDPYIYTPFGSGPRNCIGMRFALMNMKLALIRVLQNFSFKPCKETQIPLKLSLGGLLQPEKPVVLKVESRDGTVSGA
Cytochrome P450 1A2 (Homo sapiens), sequence (P05177 whole entry, looked up): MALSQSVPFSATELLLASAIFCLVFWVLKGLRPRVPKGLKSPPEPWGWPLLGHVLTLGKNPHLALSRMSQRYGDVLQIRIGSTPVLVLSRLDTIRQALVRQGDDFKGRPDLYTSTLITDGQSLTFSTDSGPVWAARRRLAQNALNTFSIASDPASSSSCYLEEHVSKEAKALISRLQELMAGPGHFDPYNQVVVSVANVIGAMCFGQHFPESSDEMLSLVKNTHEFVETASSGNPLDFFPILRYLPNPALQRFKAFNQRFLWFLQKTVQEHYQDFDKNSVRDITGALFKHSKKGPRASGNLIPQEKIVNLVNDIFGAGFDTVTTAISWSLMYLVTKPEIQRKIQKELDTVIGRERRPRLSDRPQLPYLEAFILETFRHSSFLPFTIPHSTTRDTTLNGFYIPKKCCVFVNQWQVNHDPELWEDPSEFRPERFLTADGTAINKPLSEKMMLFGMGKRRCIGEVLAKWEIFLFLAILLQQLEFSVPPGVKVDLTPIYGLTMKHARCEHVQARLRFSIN
Voltage-gated inwardly rectifying potassium channel KCNH2 (Homo sapiens), sequence (Q12809 whole entry, looked up): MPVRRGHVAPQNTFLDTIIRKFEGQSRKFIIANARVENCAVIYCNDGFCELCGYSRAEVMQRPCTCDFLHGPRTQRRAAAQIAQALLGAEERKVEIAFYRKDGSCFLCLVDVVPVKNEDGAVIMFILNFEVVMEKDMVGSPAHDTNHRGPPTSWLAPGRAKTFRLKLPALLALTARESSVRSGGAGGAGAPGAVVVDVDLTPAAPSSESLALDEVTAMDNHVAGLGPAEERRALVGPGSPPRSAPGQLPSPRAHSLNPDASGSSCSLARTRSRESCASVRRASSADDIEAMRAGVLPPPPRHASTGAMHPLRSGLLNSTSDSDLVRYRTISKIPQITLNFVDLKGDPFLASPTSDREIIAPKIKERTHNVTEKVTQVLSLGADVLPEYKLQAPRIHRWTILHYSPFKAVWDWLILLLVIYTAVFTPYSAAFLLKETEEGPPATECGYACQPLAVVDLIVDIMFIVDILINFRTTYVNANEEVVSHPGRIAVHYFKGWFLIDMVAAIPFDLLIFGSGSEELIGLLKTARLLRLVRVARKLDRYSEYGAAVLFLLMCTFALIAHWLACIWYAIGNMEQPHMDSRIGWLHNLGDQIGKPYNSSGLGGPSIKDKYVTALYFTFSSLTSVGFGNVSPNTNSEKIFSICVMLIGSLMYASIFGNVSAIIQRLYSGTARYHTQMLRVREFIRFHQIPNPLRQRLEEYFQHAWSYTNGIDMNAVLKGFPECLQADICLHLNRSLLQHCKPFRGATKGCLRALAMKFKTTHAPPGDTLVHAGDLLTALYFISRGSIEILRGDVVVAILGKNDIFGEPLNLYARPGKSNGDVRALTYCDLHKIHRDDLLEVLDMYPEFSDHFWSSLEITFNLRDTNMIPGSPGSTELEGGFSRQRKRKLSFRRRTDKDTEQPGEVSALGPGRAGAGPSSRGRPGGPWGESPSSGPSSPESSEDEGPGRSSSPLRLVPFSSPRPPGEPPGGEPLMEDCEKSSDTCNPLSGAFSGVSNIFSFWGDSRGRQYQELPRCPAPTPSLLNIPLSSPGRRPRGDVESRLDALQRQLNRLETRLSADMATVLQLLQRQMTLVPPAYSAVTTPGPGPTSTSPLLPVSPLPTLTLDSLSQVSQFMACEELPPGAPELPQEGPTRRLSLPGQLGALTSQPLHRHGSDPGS
Acetylcholinesterase (Homo sapiens), sequence (P22303 whole entry, looked up): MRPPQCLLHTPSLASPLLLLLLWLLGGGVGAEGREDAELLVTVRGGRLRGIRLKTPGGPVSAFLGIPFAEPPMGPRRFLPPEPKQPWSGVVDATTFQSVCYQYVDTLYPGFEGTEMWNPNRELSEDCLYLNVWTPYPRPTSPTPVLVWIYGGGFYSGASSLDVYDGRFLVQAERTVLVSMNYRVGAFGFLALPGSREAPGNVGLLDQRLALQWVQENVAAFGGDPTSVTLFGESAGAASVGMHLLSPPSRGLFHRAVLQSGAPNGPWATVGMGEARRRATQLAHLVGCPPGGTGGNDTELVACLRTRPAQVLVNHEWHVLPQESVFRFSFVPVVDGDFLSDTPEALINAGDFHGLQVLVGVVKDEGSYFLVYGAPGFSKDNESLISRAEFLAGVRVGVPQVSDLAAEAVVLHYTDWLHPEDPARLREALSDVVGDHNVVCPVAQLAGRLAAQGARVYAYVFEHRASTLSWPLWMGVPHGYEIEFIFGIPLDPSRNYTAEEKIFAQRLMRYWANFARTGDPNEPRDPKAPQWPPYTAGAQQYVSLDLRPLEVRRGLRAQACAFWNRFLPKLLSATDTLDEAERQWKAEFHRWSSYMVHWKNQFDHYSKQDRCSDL
Nuclear receptor subfamily 1 group I member 2 (Homo sapiens), sequence (O75469 whole entry, looked up): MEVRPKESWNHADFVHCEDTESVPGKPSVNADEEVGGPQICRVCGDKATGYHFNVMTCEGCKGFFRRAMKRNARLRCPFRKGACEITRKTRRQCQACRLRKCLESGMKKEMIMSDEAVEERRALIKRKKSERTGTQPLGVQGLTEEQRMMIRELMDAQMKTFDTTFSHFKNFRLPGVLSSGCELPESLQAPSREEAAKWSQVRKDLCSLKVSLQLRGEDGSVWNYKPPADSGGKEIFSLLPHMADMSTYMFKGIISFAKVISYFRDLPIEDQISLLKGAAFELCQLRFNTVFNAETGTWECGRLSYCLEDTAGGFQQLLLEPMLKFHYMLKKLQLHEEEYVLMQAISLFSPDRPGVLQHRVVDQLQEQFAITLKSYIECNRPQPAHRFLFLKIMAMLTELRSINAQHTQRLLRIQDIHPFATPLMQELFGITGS
Cytochrome P450 2C9 (Homo sapiens), sequence (P11712 whole entry, looked up): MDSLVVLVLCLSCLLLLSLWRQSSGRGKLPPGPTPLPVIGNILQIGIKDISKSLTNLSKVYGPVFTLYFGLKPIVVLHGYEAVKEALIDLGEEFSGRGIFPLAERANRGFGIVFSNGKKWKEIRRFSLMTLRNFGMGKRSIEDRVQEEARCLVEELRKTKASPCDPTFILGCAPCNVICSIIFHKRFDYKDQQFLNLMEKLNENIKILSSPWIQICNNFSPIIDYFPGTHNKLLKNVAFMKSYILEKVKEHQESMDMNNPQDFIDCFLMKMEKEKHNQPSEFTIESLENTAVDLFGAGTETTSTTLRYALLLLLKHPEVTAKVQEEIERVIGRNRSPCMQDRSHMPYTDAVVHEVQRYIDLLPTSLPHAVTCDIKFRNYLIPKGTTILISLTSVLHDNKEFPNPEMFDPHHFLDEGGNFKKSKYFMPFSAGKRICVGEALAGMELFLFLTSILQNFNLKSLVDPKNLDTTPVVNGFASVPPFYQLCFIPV

On to `O=[N+]([O-])/N=C1\NCCN1Cc1ccc(Cl)nc1`, for which the Potency result in assay [1], in [2], in assay [3], in [4], in assay [5] and in assay [7] was “inactive” in each case. Moreover, the Potency result in [9], in assay [10], in assay [11], in [12], in assay [13] and in assay [14] was “inactive” each time. In addition, the Potency entry in assay [15], in assay [16] and in assay [17] was “inactive” in each case. In assay [6], the max activation is -0.749% (inactive). Also, the result in assay [8] was inactive.
On to `CCCCC(C#N)(Cn1cncn1)c1ccc(Cl)cc1` (stereo unspecified), for which the Potency result in [1], in assay [2], in [3], in [4], in assay [9] and in assay [10] was “inactive” each time. Further, the Potency entry in [11], in assay [12] and in assay [17] was “inactive” each time. Further, the Potency in [5] was 30.5 µM (active) and inactive; in assay [14] it was 794 nM (active) and 633 nM (active); in assay [15] it was 28.2 µM (active) and 25.2 µM (active); in assay [18], 158 nM (active) and 224 nM (active).
Consider `N#Cc1c(Cl)c(Cl)c(Cl)c(C#N)c1Cl`, for which the Potency in assay [1] is 12.6 µM (active) and 13.7 µM (active); in [19] it was 1.07 µM (active) and 1.72 µM (active); in assay [4] it was 23.9 µM (active) and 54.5 µM (active); in assay [5] it was 950 nM (active) and 1.93 µM (active); in assay [9], 15.6 µM (active) and 17.8 µM (active); in assay [13], 34.9 µM (active) and inactive. Moreover, the Potency in assay [14] was 17.5 µM (active) and 22.4 µM (active); in assay [15], 5.53 µM (active) and 5.64 µM (active); in assay [16] it was 984 nM (active) and 1 µM (active); in [18], 984 nM (active) and 1.26 µM (active). For the same molecule, the Potency result in [2], in [10], in [12] and in [17] was “inactive” in each case.
As for `COC(=O)Nc1nc2ccccc2[nH]1`, the Potency entry in assay [1], in assay [3], in assay [4], in [9], in assay [10] and in assay [11] was “inactive” each time. Also, the Potency result in [12], in assay [13], in assay [14] and in assay [17] was “inactive” in each case. In addition, the Potency is 6.11 µM (active) and inactive in assay [2]; 54.5 µM (active) in [5]; “inactive and 71 µM (active)” in assay [15]; 11.2 µM (active) and 20 µM (active) in assay [16].
Regarding `CN(C)c1ccccc1`, the Potency result in assay [1], in [2], in assay [3], in assay [4], in assay [5] and in assay [9] was “inactive” throughout. The Potency entry in assay [10], in assay [11], in assay [12], in assay [13], in assay [15] and in [17] was “inactive” throughout. Also, the Potency was 29 µM (active) and 41.6 µM (active) in [14]; 32.5 µM (active) and inactive in assay [18].
For `CC1(C)C(C(=O)OC(C#N)c2cccc(Oc3ccccc3)c2)C1(C)C` (stereo unspecified), the Potency entry in assay [1], in assay [2], in [3], in assay [4], in [9] and in assay [10] was “inactive” in each case. The Potency entry in [11], in assay [12], in [13], in assay [17] and in assay [18] was “inactive” in each case. Further, the Potency in [5] was 15.5 µM (active); in [14] it was 9 µM (active) and 22.4 µM (active); in assay [15], 11.3 µM (active) and 7.96 µM (active).
